Laboratory results from the supplement of paper PMC3334620.
Whole data set: some 33,000 sequences, median “E-score (-0.5 to 0.5)” near -8e-05, cut for the highest 2% near 0.23. This is one part of a sample in which the highest values are shown more often than they occur.

Target: T1, Nrg2 (UniProt P38082)
T1 sequence: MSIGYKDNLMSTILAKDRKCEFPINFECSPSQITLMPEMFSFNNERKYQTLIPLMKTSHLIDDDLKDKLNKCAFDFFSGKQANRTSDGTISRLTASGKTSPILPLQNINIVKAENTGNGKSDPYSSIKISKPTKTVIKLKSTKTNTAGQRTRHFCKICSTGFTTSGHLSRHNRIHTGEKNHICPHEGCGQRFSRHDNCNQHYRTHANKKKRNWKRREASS
Assay: PBM E-score (8-mer binding enrichment) (E-score (-0.5 to 0.5)); higher = stronger / more preferred TF binding
Conditions: protein concentration: 100 nM; construct: GST-full length
Description: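 Universal 'all 10-mer' protein binding microarrays (Agilent AMADID 015681) probed with GST-tagged S. cerevisiae TFs (full-length or DBD) made by in vitro transcription/translation (PURExpress), about 100-200 nM. Bound TF was detected with fluorescent anti-GST. Each ungapped 8-mer (which stands for itself and its reverse complement) is scored by the PBM enrichment score (E-score), a modified Wilcoxon-Mann-Whitney statistic from -0.5 to +0.5, computed with the Universal PBM Analysis Suite. Scale: above 0.35 generally sequence-specific binding.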

Row | Sequence | PBM E-score
1 | GCCTGTAA | -0.225
2 | ATTGATAG | -0.0275
3 | AACTGCAG | -0.0636
4 | GACTAGGA | -0.0424
5 | ATGTCGAA | 0.147
6 | AGTATATA | 0.327
7 | AACAAATA | 0.247
8 | ACGGAAGC | -0.0173
9 | AACTAATA | 0.354
10 | CAGGTGGG | -0.0155
11 | ATGACAAC | 0.239
12 | ACTGTATC | -0.0153
13 | GTAAGCCA | -0.113
14 | ATTAGTGG | 0.15
15 | CGCGGTTC | 0.0879
16 | TAATAATA | 0.0963
17 | AACCTGTC | -0.0794
18 | AGACAGTA | 0.0173
19 | GTAACCCA | 0.229
20 | CGACCAAA | 0.222
21 | CCCCTGAA | 0.356
22 | CGTCTTGC | 0.0795
23 | GCAACATA | 0.0428
24 | ATTCGGGC | -0.044
25 | CACTAAAA | 0.256

Row | Sequence | PBM E-score
26 | CGGGAATA | 0.0776
27 | GGTCTCGA | 0.0782
28 | ATCTCTCA | 0.236
29 | AAATTCGC | 0.234
30 | AGATACTG | 0.242
31 | CGAACAAG | 0.165
32 | CCAGATAC | -0.0175
33 | AGTGCAAG | 0.156
34 | AAAATTCA | 0.199
35 | AGCCAGGA | -0.0522
36 | CCGTCCGA | -0.257
37 | ATACATAC | 0.0623
38 | CCCCTGCG | -0.0622
39 | GAACTAGA | 0.0203
40 | AAGAGAAA | 0.0319
41 | CATCTTAG | 0.0135
42 | AGCTCTGA | -0.199
43 | GACTGAAA | 0.0848
44 | CGGTGGCC | 0.0203
45 | CAACCGCG | 0.271
46 | AATCCCTG | 0.278
47 | AATCTAAC | 0.0101
48 | AGTAAGGA | -0.00565
49 | CACCGTGA | -0.113
50 | CTTAGTAA | 0.0233

Row | Sequence | PBM E-score
51 | AAAACCTA | 0.0556
52 | CTGGGGTC | 0.015
53 | CTAGTCAC | -0.122
54 | ACTCAGGC | 0.00622
55 | ATGTCCGG | 0.0983
56 | ATGAATGG | 0.339
57 | AAAGATAC | 0.232
58 | GCTATATA | 0.0573
59 | AGGTCGGG | -0.142
60 | CCCAGTCG | -0.143
61 | GGTTTCGA | 0.191
62 | CCCTGGAA | 0.0405
63 | ATTCAGGG | 0.367
64 | AGGGTCTC | 0.308
65 | TCAGATGA | 0.148
66 | CCAGTTTC | 0.0541
67 | GAGGTTTA | -0.00946
68 | CAAGCGGC | 0.0964
69 | CTACCACC | -0.166
70 | ACGGACCT | 0.17
71 | GTTAACTA | 0.273
72 | ACATGCTC | 0.00619
73 | AGTTTCGA | 0.0135
74 | CATATTAA | 0.129
75 | CCGCCCGA | 0.148

Row | Sequence | PBM E-score
76 | ATGGCCTA | 0.00552
77 | AGGGGCAT | 0.00378
78 | ACTCGCGA | 0.273
79 | AGTCGACA | 0.194
80 | GCATTAAA | 0.136
81 | AGGGTGCA | 0.256
82 | CGCGCAGA | 0.232
83 | GCAATAAA | 0.269
84 | CAGGCGCC | 0.0447
85 | CCTCTCTA | -0.294
86 | CAGACGGC | -0.16
87 | TACTTCGA | 0.23
88 | AAGGAAAA | 0.0535
89 | CAAGGGTC | 0.376
90 | CTAATATA | 0.13
91 | TATAAGAA | 0.12
92 | CGAAGTTC | 0.0952
93 | CAAAGCAC | -0.0605
94 | ACTCTTTA | -0.0446
95 | GTGGAATA | -0.013
96 | AAAAATGA | 0.0139
97 | AACATAAT | 0.248
98 | TACACGAA | 0.18
99 | CTATCGAC | -0.166
100 | CGTCGCCC | -0.282

Row | Sequence | PBM E-score
101 | AAGATCGT | 0.0712
102 | GCGAATAA | 0.18
103 | CGTGCCAA | -0.033
104 | TCTCTAAA | -0.134
105 | GTATGAGA | 0.133
106 | ACTAAGGG | 0.0502
107 | CCATGAGC | -0.047
108 | ATTACCAA | 0.0553
109 | GTTGTTAA | 0.241
110 | AATCATAG | 0.235
111 | TACTGAAA | 0.242
112 | ATTCGAAC | 0.155
113 | CAGGGACG | 0.306
114 | CGACACAG | -0.0558
115 | CTCCGAAA | -0.0954
116 | TTATTCAA | 0.029
117 | ATATACAC | 0.081
118 | GCGAACAA | 0.322
119 | CAAATGAC | 0.0271
120 | AACGCAGC | 0.253
121 | GCCTGAGA | -0.0991
122 | CGAAGCGC | -0.0339
123 | AATATTAT | 0.219
124 | ATCTCTCC | 0.0215
125 | AAACAATA | 0.261

Row | Sequence | PBM E-score
126 | TCGCCGAA | -0.124
127 | TGCAACAA | 0.00649
128 | AAGGGATC | 0.135
129 | GCTCAAGC | -0.0931
130 | ACAGGCTC | -0.159
131 | AATTAATG | 0.182
132 | ATCTCCAC | -0.0729
133 | GCTGCCAC | -0.138
134 | AAAGTCTA | -0.0546
135 | AGAGGAAC | -0.113
136 | GTGCAGCA | -0.172
137 | CCTGACTA | 0.172
138 | AGTTTCAG | -0.0621
139 | CAGACCAA | 0.0347
140 | GAATTCGA | 0.0262
141 | GAAGAACA | 0.155
142 | ATCCTGAA | 0.125
143 | AACGGCGT | -0.11
144 | GTTATTCA | 0.105
145 | GGTTATGA | -0.0752
146 | AGTGCAAA | 0.258
147 | AAACTAGG | -0.0197
148 | CAAAATCG | 0.109
149 | GGAGTGAC | 0.102
150 | ACCGACAA | 0.0162

Row | Sequence | PBM E-score
151 | GGGGTCAC | -0.0806
152 | ACTCCCCA | -0.0321
153 | CTCGATTC | 0.15
154 | TAATTATA | 0.319
155 | GGCGCCAA | 0.133
156 | ATCCGAAT | 0.251
157 | AACAGGCC | -0.202
158 | AGCCTGCA | 0.0137
159 | ACTACGTA | 0.0132
160 | ACGGAAAA | 0.0488
161 | GAATGAGA | 0.114
162 | ATCATCAG | 0.0405
163 | CAATCGAC | -0.102
164 | ATTGCAAT | 0.243
165 | ACCCTGGA | 0.279
166 | GCAGTGGC | -0.173
167 | TACAAGCA | 0.121
168 | GGTGCAAC | -0.13
169 | ATGTGAGG | -0.0251
170 | AGTCCATA | 0.0684
171 | GAATATTA | 0.232
172 | GCAGGGCC | 0.101
